Results on 34 molecules are retold here after PubChem BioAssay (NCATS).

“And” between values parts separate entries of the source, which are not always exact repeats. Equal values may be shown once. Results filed as inconclusive are left out. More than one record can exist for a structure, and the calls need not agree. The source made the active and inactive calls. Unless noted, the call rests on the fitted dose curve; in most records, active means well fitted curve in the direction sought with a large enough effect; inconclusive means small, poorly fitted or top-dose-only effect, or another doubt; inactive means no such curve, though single readings can be large; an effect the other way counts as inactive or inconclusive.
On the % scale 0 is the no-effect control and ±100 the full control effect.

Sequence of Cytochrome P450 2C9 (Homo sapiens) (P11712 whole entry, looked up): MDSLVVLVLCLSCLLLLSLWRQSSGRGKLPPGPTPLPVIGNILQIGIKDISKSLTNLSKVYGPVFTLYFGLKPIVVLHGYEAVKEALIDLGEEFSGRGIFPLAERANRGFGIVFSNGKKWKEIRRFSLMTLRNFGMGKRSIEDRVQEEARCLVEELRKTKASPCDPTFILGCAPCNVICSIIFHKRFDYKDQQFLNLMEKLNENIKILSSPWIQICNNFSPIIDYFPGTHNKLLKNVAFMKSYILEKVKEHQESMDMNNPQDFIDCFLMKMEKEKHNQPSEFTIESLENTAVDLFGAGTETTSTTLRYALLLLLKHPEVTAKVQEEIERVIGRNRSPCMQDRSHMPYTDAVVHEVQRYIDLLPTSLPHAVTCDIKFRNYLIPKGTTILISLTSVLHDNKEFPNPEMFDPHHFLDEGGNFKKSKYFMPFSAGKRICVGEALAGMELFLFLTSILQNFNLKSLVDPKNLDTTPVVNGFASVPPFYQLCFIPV

The target in the first test is Cytochrome P450 2C9 (Homo sapiens) (UniProt P11712). Put plainly: Cytochrome P450 family 2 subfamily C member 9 (CYP2C9) small molecule antagonists: luciferase biochemical (cell-free) qHTS assay (AID 1645842; active means well fitted curve in the direction sought with a large enough effect in the repeat runs; an effect the other way counts as inactive or inconclusive; further: nearly all actives have a fitted effect of over 55% in size; further: potency means the concentration at half of the fitted maximal effect). The following applies: P450-Glo CYP2C9 enzyme assay, luciferin luminescence; series mostly up to 57.4 µM; activity change, negative = inhibition: at the top concentration. The method in brief:
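P450-Glo CYP2C9 system: proluciferin substrate with enzyme in mix containing 0.4% BSA, 10 min at room temperature, then NADPH regeneration solution added and incubated 1 h at 37C. Detection reagent stopped reaction; luminescence read after 20 min as RLU.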
On the technique in general: In qHTS, concentration-response curves come from the screen itself.
`CC(=O)c1ccc(OCC(=O)N2CCCCC2)cc1`: the “activity change, negative = inhibition” value was 1.32% (inactive). On to `Cc1ccc(C(=O)c2ccc(CC(=O)O)n2C)cc1`, for which the Potency result is “inactive and 15.1 µM (active)”. Take `O=C(O)/C=C\C(=O)O`: the “activity change, negative = inhibition” value is 8.7% (inactive). For the molecule `[O-][n+]1ccccc1SSc1cccc[n+]1[O-]`, the Potency is 1.34 µM (active). As to `N=C(N)N`, the “activity change, negative = inhibition” value is -5.36% (inactive). With `Nc1c(CC(=O)O)cccc1C(=O)c1ccc(Br)cc1`, the “activity change, negative = inhibition” value was 5.39% (inactive). On to `Nc1ccc(O)c([N+](=O)[O-])c1`, for which the Potency was 21.8 µM (active). As for `CCOC(=O)c1ccccc1O`, the “activity change, negative = inhibition” value was 12% (inactive).

`C=CCCCCCCCCC(=O)O`: the “activity change, negative = inhibition” value is 2.7% (inactive). Turning to `CC(C(=O)O)c1ccc2c(c1)[nH]c1ccc(Cl)cc12` (centres undefined), the “activity change, negative = inhibition” value was 1.5% (inactive).

On to `CO[C@@]1(NC(=O)Cc2cccs2)C(=O)N2C(C(=O)O)=C(COC(N)=O)CS[C@@H]21`, for which the “activity change, negative = inhibition” value was 8.34% (inactive). Still for that read-out and setting: in the case of `O=Cc1ccc(O)c(O)c1O` it was -12.9% (inactive). The same measure, in the same setting: in the case of `CCCCCCCCCCCC(=O)[O][Sn]([CH2]CCC)([CH2]CCC)[O]C(=O)CCCCCCCCCCC` it was 12.6% (inactive); in that of `Nc1ccc(C(=O)O)c(O)c1`, 7.34% (inactive); in that of `O=C(O)c1cc(O)c(O)c(O)c1`, -2.96% (inactive). Turning to `CC(C(=O)O)c1ccc(C(=O)c2ccccc2)s1` (centres undefined), the Potency was 15.5 µM (active).

The next test deals with Papain (Carica papaya) (UniProt P00784). The experiment in a line: Primary qHTS assay for inhibitors of the protease papain (AID 1645873).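 Further: papain turnover of Z-FR-AMC read as the AMC fluorescence gain over 10 min.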 The following applies: papain Z-FR-AMC cleavage, AMC fluorescence; series mostly up to 49.8 µM; activity change, negative = inhibition: at the top concentration.
Sequence of Papain (Carica papaya) (P00784 whole entry, looked up): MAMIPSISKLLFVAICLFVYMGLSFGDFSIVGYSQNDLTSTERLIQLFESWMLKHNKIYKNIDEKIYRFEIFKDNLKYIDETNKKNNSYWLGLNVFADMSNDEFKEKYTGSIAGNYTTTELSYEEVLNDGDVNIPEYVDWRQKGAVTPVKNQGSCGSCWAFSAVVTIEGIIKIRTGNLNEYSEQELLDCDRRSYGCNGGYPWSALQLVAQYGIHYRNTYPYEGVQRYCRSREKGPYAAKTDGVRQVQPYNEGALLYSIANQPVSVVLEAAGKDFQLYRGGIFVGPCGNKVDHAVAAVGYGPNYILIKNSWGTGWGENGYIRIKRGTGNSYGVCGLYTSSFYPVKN
Consider `CC(=O)SCC[N+](C)(C)C`, for which the “activity change, negative = inhibition” value was -9.63% (inactive). Still for that read-out and setting: the figure for `O=c1[nH]c2cc(C(F)(F)F)ccc2n1-c1cc(C(F)(F)F)ccc1O` is 16.7% (inactive); for `COc1ccc(NC(=O)/C=C/c2ccc(Cl)cc2)cc1` it is -3.33% (inactive); for `O=C1C(SCCO)=C(SCCO)C(=O)c2ccccc21` it is -23% (inactive). For `Nc1nc(SCc2ccc([N+](=O)[O-])cc2)c2ncn([C@@H]3O[C@H](CO)[C@@H](O)[C@H]3O)c2n1`, the “activity change, negative = inhibition” value is -6.39% (inactive). Still for that read-out and setting: the figure for `CC(C)(C)c1ccc(S(=O)(=O)/C=C/C#N)cc1` is -7.47% (inactive); for `O=C1NC(=O)/C(=C/c2ccc(-c3ccc(F)cc3O)o2)S1` it is 5.85% (inactive). Still for that read-out and setting: in the case of `Oc1ccc(C2CNCc3sccc32)cc1O` (centres undefined) it was 5.13% (inactive). For the molecule `COc1cc(SC)ccc1C(=O)N1CCC(Cc2ccccc2)CC1`, the “activity change, negative = inhibition” value was -4.41% (inactive).

Consider `OC[C@H]1O[C@@H](n2cnc3c(NC4CCCC4)ncnc32)[C@H](O)[C@@H]1O`, for which the “activity change, negative = inhibition” value was 14.1% (inactive). As for `Clc1ccc(N2CCN(Cc3c[nH]c4ncccc34)CC2)cc1`, the “activity change, negative = inhibition” value is 13.4% (inactive). On the same count and under the same terms, in the case of `CC1(C)CCC=[N+]1[O-]` it was -2.25% (inactive); in that of `O=C(O)c1cc([N+](=O)[O-])ccc1NCCCc1ccccc1`, -11.8% (inactive). Regarding `CN1CCc2cc(NC(=O)Nc3cccnc3)ccc21`, the “activity change, negative = inhibition” value is -0.81% (inactive). The same measure, in the same setting: in the case of `O=C1NC(=O)c2c1c(-c1ccccc1)cc1[nH]c3ccc(O)cc3c21` it was -26.6% (inactive); in that of `O=[N+]([O-])c1ccc(CSc2ncnc3c2ncn3[C@@H]2O[C@H](CO)[C@@H](O)[C@H]2O)cc1`, 3.15% (inactive). As to `CCCCCCCCCCCCCCCC(=O)OC(CC(=O)O)C[N+](C)(C)C` (centres undefined), the “activity change, negative = inhibition” value is 16.5% (inactive). Regarding `N[C@H](CCCP(=O)(O)O)C(=O)O`, the “activity change, negative = inhibition” value is -6.39% (inactive).
